Experimental findings from the supplement of paper PMC12645437, “Orthogonal IMiD-Degron Pairs Induce Selective Protein Degradation in Cells” (ACS Chemical Biology, 2025) are described below.

In all, about 8,300 sequences were measured (“log2 fold change of degron read counts, EGFP-low vs EGFP+ sorted cells (limma voom), compound-induced degradation”: median about -1.1, highest 2% from about 3.2 on). For the sample, the highest values were picked, then their nearest neighbours and some sequences at random.

For the assay, the target named is T1, CRBN, Q96SW2.
T1 chain: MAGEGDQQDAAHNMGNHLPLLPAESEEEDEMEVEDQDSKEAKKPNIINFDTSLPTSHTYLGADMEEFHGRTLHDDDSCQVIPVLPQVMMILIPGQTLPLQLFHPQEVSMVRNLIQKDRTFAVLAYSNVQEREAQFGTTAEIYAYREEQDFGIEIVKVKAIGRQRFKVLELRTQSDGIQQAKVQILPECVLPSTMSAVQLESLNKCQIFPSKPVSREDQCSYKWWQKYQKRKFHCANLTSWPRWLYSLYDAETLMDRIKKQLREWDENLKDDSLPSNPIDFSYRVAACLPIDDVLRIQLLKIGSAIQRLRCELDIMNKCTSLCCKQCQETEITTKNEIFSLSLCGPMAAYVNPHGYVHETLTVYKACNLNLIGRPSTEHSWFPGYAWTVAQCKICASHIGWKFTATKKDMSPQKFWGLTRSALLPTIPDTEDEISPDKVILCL
Put plainly: log2 fold change of degron read counts, EGFP-low vs EGFP+ sorted cells (limma voom), compound-induced degradation; higher = more compound-induced degradation of the degron-EGFP fusion; degrons are variants of IKZF1/3 zinc finger 2; compound dose not given here. Particulars: Jurkat, 18 h. On the procedure:
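Pooled library of 8380 IKZF3 ZF2 degron mutants (positions 146-167 varied within the IKZF3 130-189 degron; only the varied core is printed, flanks not printed) fused to EGFP with IRES-mCherry, lentivirally expressed in Jurkat cells. mCherry+ cells were treated with one IMiD compound for 18 h (dose not stated) and FACS-sorted into EGFP-low and EGFP+ populations. Degron sequences were counted by NGS, and log2FC (EGFP-low vs EGFP+) was estimated by limma voom over 3 biological replicates.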

Setting [1] is: compound: compound 19 (5-tert-butyl-thalidomide).
The mark [2] stands for this setting: compound: compound 22 (5-morpholino-thalidomide).
[3] abbreviates: compound: compound 33 (diphenyl IMiD analogue).
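Also: pooled lentiviral library of zinc finger degron-EGFP fusions in mCherry-positive Jurkat cells, FACS-sorted after compound exposure, with degron abundance counted by next-generation sequencing.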

FICNICGATFTQKGNLLRHIKL [46F_47I_49N_50I_52G_53A_54T_55F_67L_, Q9UKT9]: the “log2 fold change of degron read counts” value reads like this: under setting [1], -1.79; under setting [2], 0.00658; under setting [3], 1.15; (compound: thalidomide) 1.1.
Consider FWCNICGAQFTQKGNLLRHIKL [46F_47W_49N_50I_52G_53A_54Q_55F_67L_, Q9UKT9], for which the “log2 fold change of degron read counts” value reads like this: under setting [1], 2.02; under setting [2], 3.59; under setting [3], 1.86; (compound: thalidomide) 0.626.
The matching figures for FVCNICGAQFTQKGNLLRHIKL [46F_47V_49N_50I_52G_53A_54Q_55F_67L_, Q9UKT9]: -0.604, 1.47, 2.69 and 1.92.
The matching figures for FYCNICGAQFTQKGNLLRHIKL [46F_47Y_49N_50I_52G_53A_54Q_55F_67L_, Q9UKT9]: 2.24, 3.15, 1.75 and 0.339.
On the same counts, the results for FRCNICGAQFTQKGNLLRHIKL [46F_47R_49N_50I_52G_53A_54Q_55F_67L_, Q9UKT9] are -1.02, -0.868, -0.156 and 0.111.
Consider FACNICGAQFTQKGNLLRHIKL [46F_47A_49N_50I_52G_53A_54Q_55F_67L_, Q9UKT9], for which the “log2 fold change of degron read counts” value runs as follows: under setting [1], 2.04; under setting [2], 1.62; under setting [3], 0.179; (compound: thalidomide) -0.104.
The matching figures for FQCNICGAQFTQKGNLLRHIKL [46F_47Q_49N_50I_52G_53A_54Q_55F_67L_, Q9UKT9]: -0.94, 1.3, 1.62 and 3.28.
On the same counts, the results for LRCEICGFFCTQKGNLLRHIKL [46L_47R_49E_50I_52G_53F_54F_55C_67L_, Q9UKT9] are -0.285, -0.446, 0.954 and 1.12.
Take FSCNQCGHKFTQKGNLLRHIKL [46F_47S_49N_50Q_52G_53H_54K_55F_67L_, Q9UKT9]: the “log2 fold change of degron read counts” value runs as follows: under setting [1], -2.24; under setting [2], -2.55; under setting [3], -2.41; (compound: thalidomide) -2.6.
The matching figures for FACEQCGAYFTQKGNLLRHIKL [46F_47A_49E_50Q_52G_53A_54Y_55F_67L_, Q9UKT9]: -0.764, -2.44, -1.5 and -1.62.
The matching figures for FCCNQCGHDFTQKGNLLRHIKL [46F_47C_49N_50Q_52G_53H_54D_55F_67L_, Q9UKT9]: -2.95, -3.42, -3.04 and -2.8.
On the same counts, the results for FDCNQCGRCFTQKGNLLRHIKL [46F_47D_49N_50Q_52G_53R_54C_55F_67L_, Q9UKT9] are -2.4, -2.73, -2.2 and -1.93.
Consider FWCPVCGAAFTQKGNLLRHIKL [46F_47W_49P_50V_52G_53A_54A_55F_67L_, Q9UKT9], for which the “log2 fold change of degron read counts” value amounted to 3.13 under setting [1], 3.69 under setting [2], 2.44 under setting [3] and 1.11 (compound: thalidomide).
On the same counts, the results for FECPVCGAAFTQKGNLLRHIKL [46F_47E_49P_50V_52G_53A_54A_55F_67L_, Q9UKT9] are 2.1, -0.445, 2.32 and 3.
The matching figures for FCCPVCGAAFTQKGNLLRHIKL [46F_47C_49P_50V_52G_53A_54A_55F_67L_, Q9UKT9]: 3.16, 2.58, 2.48 and 2.16.
Take FYCPQCGAAFTQKGNLLRHIKL [46F_47Y_49P_50Q_52G_53A_54A_55F_67L_, Q9UKT9]: the “log2 fold change of degron read counts” value reads like this: under setting [1], 1.03; under setting [2], 1.46; under setting [3], 1.86; (compound: thalidomide) -0.429.
On the same counts, the results for FICPVCGAAFTQKGNLLRHIKL [46F_47I_49P_50V_52G_53A_54A_55F_67L_, Q9UKT9] are -0.386, 2.86, 2.22 and 2.77.
On the same counts, the results for FMCPVCGAAFTQKGNLLRHIKL [46F_47M_49P_50V_52G_53A_54A_55F_67L_, Q9UKT9] are 1.72, 2.21, 3.08 and 2.11.
For the sequence FVCPQCGAAFTQKGNLLRHIKL [46F_47V_49P_50Q_52G_53A_54A_55F_67L_, Q9UKT9], the “log2 fold change of degron read counts” value was -1.44 under setting [1], 1.34 under setting [2], 1.04 under setting [3] and 1.46 (compound: thalidomide).
On the same counts, the results for FHCPVCGAAFTQKGNLLRHIKL [46F_47H_49P_50V_52G_53A_54A_55F_67L_, Q9UKT9] are 2.96, 2.4, 2.16 and 0.942.
Turning to FGCPVCGAAFTQKGNLLRHIKL [46F_47G_49P_50V_52G_53A_54A_55F_67L_, Q9UKT9], the “log2 fold change of degron read counts” value under setting [1] was 3.32, the “log2 fold change of degron read counts” value under setting [2] came to 2.34, the “log2 fold change of degron read counts” value under setting [3] came out at 2.97 and the “log2 fold change of degron read counts” value (compound: thalidomide) came to 1.29.
The matching figures for FQCPQCGAAFTQKGNLLRHIKL [46F_47Q_49P_50Q_52G_53A_54A_55F_67L_, Q9UKT9]: -0.422, 1.04, 0.683 and 3.27.
As for FVCPVCGAAFTQKGNLLRHIKL [46F_47V_49P_50V_52G_53A_54A_55F_67L_, Q9UKT9], the “log2 fold change of degron read counts” value runs as follows: under setting [1], 0.708; under setting [2], 3.2; under setting [3], 2.37; (compound: thalidomide) 3.08.
The matching figures for FQCPVCGAAFTQKGNLLRHIKL [46F_47Q_49P_50V_52G_53A_54A_55F_67L_, Q9UKT9]: 2.54, 3.1, 2.52 and 3.69.
